# Results reported in PubChem BioAssay AID376 (PDSP, 2006).
# About 250 (12%) of roughly 2,000 compounds were called active. The list comes from a sample in which actives are over-represented; it also holds similar structures and randomly drawn compounds. Values without a mark were called inactive. Rule as the data show it: active = hERG blockade below about -20% or above about 20%; inactive = in between.
# Target: Voltage-gated inwardly rectifying potassium channel KCNH2 (Homo sapiens) (UniProt Q12809)
# Assay: KCNH2 potassium channel function modulators, cell-based (AID 376);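 also: 0% = buffer alone and 100% = reference blocker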
# Conditions: hERG-expressing cells, channel activity single-concentration screen; concentration not given here
# Chain of Voltage-gated inwardly rectifying potassium channel KCNH2 (Homo sapiens) (Q12809 whole entry, looked up): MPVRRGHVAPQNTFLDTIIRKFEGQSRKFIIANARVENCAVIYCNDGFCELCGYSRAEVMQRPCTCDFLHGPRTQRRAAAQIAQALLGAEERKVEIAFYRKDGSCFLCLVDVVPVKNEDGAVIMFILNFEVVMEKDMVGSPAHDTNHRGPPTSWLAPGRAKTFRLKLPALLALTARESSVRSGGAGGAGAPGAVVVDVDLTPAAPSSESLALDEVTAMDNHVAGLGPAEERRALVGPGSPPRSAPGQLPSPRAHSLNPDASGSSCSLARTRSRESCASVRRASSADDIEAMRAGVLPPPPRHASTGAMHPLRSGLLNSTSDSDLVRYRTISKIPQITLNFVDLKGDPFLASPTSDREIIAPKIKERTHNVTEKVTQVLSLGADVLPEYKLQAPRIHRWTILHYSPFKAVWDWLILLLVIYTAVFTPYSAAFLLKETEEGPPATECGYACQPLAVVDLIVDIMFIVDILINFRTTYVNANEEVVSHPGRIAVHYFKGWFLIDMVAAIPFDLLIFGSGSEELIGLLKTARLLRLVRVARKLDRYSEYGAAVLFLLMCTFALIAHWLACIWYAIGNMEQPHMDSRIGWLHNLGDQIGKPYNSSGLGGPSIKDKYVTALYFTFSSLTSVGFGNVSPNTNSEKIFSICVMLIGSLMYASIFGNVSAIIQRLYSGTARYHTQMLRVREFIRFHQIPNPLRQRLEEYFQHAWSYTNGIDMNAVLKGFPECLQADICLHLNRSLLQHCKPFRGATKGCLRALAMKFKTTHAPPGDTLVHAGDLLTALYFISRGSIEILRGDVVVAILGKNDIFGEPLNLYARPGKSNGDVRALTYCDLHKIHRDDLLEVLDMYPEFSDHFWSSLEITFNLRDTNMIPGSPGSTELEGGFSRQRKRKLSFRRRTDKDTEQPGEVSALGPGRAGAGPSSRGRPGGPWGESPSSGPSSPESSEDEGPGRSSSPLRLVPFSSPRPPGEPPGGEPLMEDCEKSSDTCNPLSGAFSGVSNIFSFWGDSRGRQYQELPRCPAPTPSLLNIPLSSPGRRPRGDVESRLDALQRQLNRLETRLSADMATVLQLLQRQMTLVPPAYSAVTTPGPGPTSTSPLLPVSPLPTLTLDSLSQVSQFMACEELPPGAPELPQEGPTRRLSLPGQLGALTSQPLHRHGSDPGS
row,SMILES,hERG blockade
1,CN1CCN(CCCN2c3ccccc3Sc3ccc(C(F)(F)F)cc32)CC1,29.9% (active)
2,CC(CN(C)C)C(O)(c1ccccc1)c1ccccc1 (centres undefined),7.73%
3,Cc1c(Cl)c(S(N)(=O)=O)cc(S(N)(=O)=O)c1NC(=O)c1ccc(Cl)cc1,12.5%
4,NC(CC1=CS(=O)(=O)c2ccc(Cl)cc21)C(=O)O (centres undefined),0.214%
5,Cn1ncc2c(NCCc3ccccc3)nc(Cl)nc21,10%
6,O=C(NC1(C(=O)O)CC1c1ccccc1)c1ccccc1 (centres undefined),6.62%
7,COc1ccc(-c2cc(C(O)C3CCCCN3)c3ccccc3n2)cc1 (centres undefined),72.7% (active)
8,Nc1nc(N)c2[nH]c(CNc3ccc(C(=O)O)cc3)nc2n1,16.1%
9,Cc1[nH]c2ccccc2c1-c1cc(-c2cc(-c3c(C)[nH]c4ccccc34)on2)no1,-7.59%
10,Cn1c(=O)c2c(nc(C(=N)SCC(=O)O)n2C)n(C)c1=O,13.2%
11,CN(C)c1ccc(C(=C2C=CC(=[N+](C)C)C=C2)c2ccccc2)cc1,40.6% (active)
12,NCC(=O)Nc1ccccc1,5.81%
13,CN(CCC(=O)O)S(=O)(=O)c1ccccc1,-22% (active)
14,COc1ccc2ccccc2c1C=CC(=O)c1ccccc1,-1.69%
15,CC(C)(C)NCC(O)c1ccc(O)c(CO)n1 (centres undefined),-0.947%
16,CC(C)COC(c1ccc2c(c1)OCO2)C(C)Br (centres undefined),0.642%
17,Cn1c(=O)c2c(ncn2CN2CCN(Cn3cnc4c3c(=O)n(C)c(=O)n4C)CC2)n(C)c1=O,0.775%
18,CC(C(=O)O)C(=Cc1ccc2c(c1)OCO2)C(=O)O (centres undefined),0.849%
19,c1cncc(CSc2ncnc3nc[nH]c23)c1,-11.9%
20,CC(=NNc1nc(C)cc(=O)[nH]1)C(=O)O,-18.5%
21,CNCC(SC)c1ccc(O)c(O)c1 (centres undefined),11.7%
22,O=S(=O)(O)c1cc(S(=O)(=O)O)c2c(N=Nc3cccc4ccccc34)c(O)ccc2c1,14.2%
23,O=C(O)CNc1ccc(C(=O)O)cc1,1.76%
24,Cc1ccc(NC(=O)c2ccccc2C(=O)O)cc1C,0.447%
25,CC1=NCC[N+]1(CCc1ccccc1)Cc1ccccc1 (centres undefined),13.6%

row,SMILES,hERG blockade
1,Oc1cccnc1CN1CCCCC1,-6.51%
2,COc1ccc(-c2nc(N)c3ncn(C4OC(CO)C(O)C4O)c3n2)cc1 (centres undefined),-8.39%
3,CC12CC(=O)C3C(CCC4=CC(=O)CCC43C)C1CC=C2CC(=O)O (centres undefined),-16.4%
4,CC(=N[N-]C(=[SH+])SCc1ccccc1)c1ccccn1.[Cl][Cu],3.22%
5,CC12CCC3c4ccc(OCC(=O)O)cc4CCC3C1CCC2=O (centres undefined),-7.52%
6,O=C1c2ccccc2-c2ccc(NC(=O)C3CCCCC3C(=O)O)cc21 (centres undefined),1.13%
7,O=C(O)c1ccc([N+](=O)[O-])c(P(=O)(O)O)c1,-6.85%
8,O=C1c2ccccc2C(=O)c2c(NC(=O)c3ccc4c5c(ncnc35)-c3ccccc3C4=O)cccc21,6.48%
9,Cc1ccc(S(=O)(=O)NCc2cccc([N+](=O)[O-])c2)cc1,14.6%
10,NC(CCc1ccccc1)(C(=O)O)c1ccccc1 (centres undefined),-9.5%
11,CC1OC(O)C(O)C(O)C1O (centres undefined),8.47%
12,O=C(O)C(C1NCCS1)N1Cc2ccccc2C1 (centres undefined),-7.98%
13,CS(=O)(=O)Nc1ccc(Nc2c3ccccc3nc3ccccc23)cc1,30.8% (active)
14,Cn1cnc([N+](=O)[O-])c1Sc1nc(N)nc2c1ncn2Cc1ccccc1,37% (active)
15,OCCSCc1ccccc1,-16.1%
16,Nc1ccc(-c2ccc(Nc3cc(S(=O)(=O)O)c(N)c4c3C(=O)c3ccccc3C4=O)cc2)c(S(=O)(=O)O)c1,14.3%
17,N=Nc1c(OC(=O)Nc2ccccc2)[nH]c2ccccc12,18.5%
18,CC1(C)C2CCC1(C)C(OC(=O)C=Cc1ccccc1)C2 (centres undefined),-7.8%
19,O=C1c2ccccc2C(=O)N1CCCSc1ccccc1,23.2% (active)
20,CN(C)S(=O)(=O)c1ccc(Nc2ccc(O)c3c2C(=O)c2c([N+](=O)[O-])ccc(O)c2C3=O)cc1,64.1% (active)
21,CN(C)S(=O)(=O)c1nc(Cl)c2[nH]cnc2n1,-2.43%
22,Nc1nc(SCc2ccccc2[N+](=O)[O-])c2[nH]cnc2n1,-11.5%
23,CC1=NN(C(=O)c2ccncc2)C(=O)C1N=Nc1ccc2ccccc2c1 (centres undefined),21.5% (active)
24,O=C1CCC(c2ccccc2)=NN1c1nc2ccccc2s1,-9.74%
